This passage reports outcome results from PubChem BioAssay (EPA / NIEHS).

Inconclusive results are not listed. Activity calls are given as the source filed them. How the source made its calls: active means hit-call score of the fitted dose curve at least 0.9, where 1 is the maximum; inconclusive means response in the unintended direction; inactive means score below 0.9.

Sequence of Ratio of Nucleoli Translocation and Cytoplasm, AR (gene 367) (P10275 whole entry, looked up, the tested form may be a part): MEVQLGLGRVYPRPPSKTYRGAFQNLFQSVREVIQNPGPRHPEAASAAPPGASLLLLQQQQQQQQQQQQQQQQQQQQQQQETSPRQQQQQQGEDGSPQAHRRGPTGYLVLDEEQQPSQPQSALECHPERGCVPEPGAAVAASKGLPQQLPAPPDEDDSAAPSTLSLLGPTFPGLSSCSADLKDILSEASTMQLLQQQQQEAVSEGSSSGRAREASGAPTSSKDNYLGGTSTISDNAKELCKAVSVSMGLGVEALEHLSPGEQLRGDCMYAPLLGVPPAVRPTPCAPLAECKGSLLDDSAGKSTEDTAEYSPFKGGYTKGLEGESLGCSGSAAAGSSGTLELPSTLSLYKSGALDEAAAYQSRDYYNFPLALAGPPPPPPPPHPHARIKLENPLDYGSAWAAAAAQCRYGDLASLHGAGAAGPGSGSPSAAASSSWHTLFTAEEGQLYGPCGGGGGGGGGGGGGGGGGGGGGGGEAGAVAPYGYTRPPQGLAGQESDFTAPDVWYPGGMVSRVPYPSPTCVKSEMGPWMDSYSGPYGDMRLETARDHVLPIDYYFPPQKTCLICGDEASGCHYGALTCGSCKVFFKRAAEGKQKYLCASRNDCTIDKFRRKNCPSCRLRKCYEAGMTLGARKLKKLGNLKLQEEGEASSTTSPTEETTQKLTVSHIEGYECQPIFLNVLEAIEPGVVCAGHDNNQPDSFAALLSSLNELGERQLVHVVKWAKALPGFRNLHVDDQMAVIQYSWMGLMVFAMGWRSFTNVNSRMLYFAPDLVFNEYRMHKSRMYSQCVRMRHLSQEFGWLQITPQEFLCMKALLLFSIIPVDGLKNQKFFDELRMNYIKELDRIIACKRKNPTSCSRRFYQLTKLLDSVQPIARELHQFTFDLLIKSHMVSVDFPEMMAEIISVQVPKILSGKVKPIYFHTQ

The experiment deals with Ratio of Nucleoli Translocation and Cytoplasm, AR (gene 367) (UniProt P10275). The experiment can be described thus: UPITT_HCI_U2OS_AR_TIF2_Nucleoli_Cytoplasm_Ratio_Agonist: University of Pittsburgh U2OS Androgen Receptor-Transcriptional Intermediary Factor 2 (AR-TIF2) Agonism High Content Imaging Assay for Ratio of Nucleoli Translocation and Cytoplasm (AID 2284000).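 Further: hits raise the red nucleolar to cytoplasm ratio above vehicle.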 From the text:
UPITT_AR_TIF2_PPIB is a cell-based, high-content imaging assay that uses U2OS, a human osteosarcoma cell line, expressing a human androgen receptor fused to red fluorescent protein and the coactivator TIF2 fused to green fluorescent protein. UPITT_HCI_U2OS_AR_TIF2_Nucleoli_Cytoplasm_Ratio_Agonist is one of four assay components measured from the UPITT_AR_TIF2_PPIB assay. It is designed to make measurements of the ratio of red fluorescence localized in the nucleolar region of the cell nucleus to red fluorescence localized in the cytoplasm as detected with high-content fluorescent imaging.Data from the assay component UPITT_HCI_U2OS_AR_TIF2_Nucleoli_Cytoplasm_Ratio_Agonist was analyzed into 1 assay endpoint. This assay endpoint, UPITT_HCI_U2OS_AR_TIF2_Nucleoli_Cytoplasm_Ratio_Agonist, was analyzed in the positive analysis fitting direction relative to DMSO as the baseline of activity. Using a type of binding reporter, measures of receptor for gain-of-signal activity can be used to understand the binding at the pathway-level as it relates to the gene AR.
Daughter plates containing 2 uL of 10 mM compounds in DMSO were prepared and replicated from the 384-well Library of Pharmacologically Active Compounds (LOPAC) master plates using the Bravo outfitted with a 384-well transfer head. Aluminum adhesive plate seals were applied with an Abgene Seal-IT 100 (Rochester, NY) plate sealer, and the plates were stored at -20 C in a Matrical MatriMinistore (Spokane, WA) automated compound storage and retrieval system. For screening, LOPAC daughter plates were withdrawn from -20C storage, thawed to ambient temperature, centrifuged 1-2 min at 50 g, and the plate seals were removed before the transfer of 98 uL of serum-free tissue culture medium (SFM) into wells using the BioTek Microflo liquid handler (BioTek, Winooski, VT) to generate a 200 uM intermediate stock concentration of library compounds (2.0% DMSO). The diluted compounds were mixed by repeated aspiration and dispensation using a 384-well P30 dispensing head on the Evolution P3 (EP3) liquid handling platform (PerkinElmer, Waltham, MA) and then 5 uL of diluted compounds was transferred to the wells of assay plates. In the LOPAC screen, compounds were individually tested at a final concentration of 20 uM (0.2% DMSO). After the diluted compounds had been transferred from the daughter plates to the primary HCS assay plates, aluminum adhesive plate seals were applied and the diluted daughter plates were stored frozen at -20C. To confirm active compounds identified in the primary screen, we withdrew the LOPAC daughter plates containing the 200 uM intermediate concentration of library compounds (2.0% DMSO) from -20C storage, thawed them to ambient temperature, centrifuged them for 1-2 min at 50 g, and removed the plate seals. A work list was generated to direct the Multiprobe Janus liquid handling platform (PerkinElmer) to cherry pick 75 uL from the wells of the diluted daughter plates that were flagged active in the primary screen and to reformat these into a 384-well plate hit confirmation daughter plate. Five microliters of primary HCS active compounds was then transferred into triplicate wells of assay plates using a 384-well P30 dispensing head on the Evolution P3 (EP3) liquid handling platform (PerkinElmer). […] Daughter plates containing 2 uL of the serially diluted compounds in DMSO were prepared and replicated from the 384-well serial dilution master plates using the Bravo outfitted with a 384-well transfer head. Aluminum adhesive plate seals were applied and plates were stored at -20C. For testing in the bioassays, daughter plates were withdrawn from -20C storage, thawed to ambient temperature, centrifuged for 1-2 min at 50 g, and the plate seals were removed before the transfer of 38 uL of SFM into wells using the BioTek Microflo liquid handler (BioTek) to generate an intermediate stock concentration of library compounds ranging from 1.95 to 500 uM (5.0% DMSO). […]
`COCCOCCOC`: the outcome was inactive.
For `Cc1ccc(C)c(C)c1`, the result was inactive.
On to `CC(=O)Oc1ccccc1C(=O)O`, for which the outcome was inactive.
As for `COc1cc(/C=C/C(=O)CC(=O)/C=C/c2ccc(O)c(OC)c2)ccc1O`, the outcome was inactive.
For the molecule `CC(C)(C)c1cc(O)c(C(C)(C)C)cc1O`, the outcome was inactive.
For `Cc1cc(NC(=O)C(=O)O)cc(C)c1Oc1ccc(O)c2c1CCC2`, the result was inactive.
The entry for `CCOc1ccc2c(c1)C(C)=CC(C)(C)N2` is “inactive”; for `Cc1cccc([N+](=O)[O-])c1C` it is “inactive”; for `O=C(O)Cc1ccccc1Nc1c(Cl)cccc1Cl` it is “inactive”.
`COc1cc(-c2nc(NC(=O)c3cc4cc(C)cc(C)c4n3CC(=O)O)sc2CCC2CCCCC2)c(OC)cc1Cl`: the result was inactive.
For `CN[C@H]1CC[C@@H](c2ccc(Cl)c(Cl)c2)c2ccc(S(N)(=O)=O)cc21`, the outcome was inactive.
On to `COc1ccc(S(=O)(=O)N2C(=O)[C@@](c3ccccc3OC)(N3C[C@H](O)C[C@H]3C(=O)N(C)C)c3cc(Cl)ccc32)c(OC)c1`, for which the outcome was inactive.
Take `Cc1ccc(C)c(O)c1C`: the result was inactive.
Regarding `Cc1ccc(N(C)C)cc1`, the result was inactive.
With `Cc1cccc(Nc2cc(Cl)nc(SCC(=O)O)n2)c1C`, the outcome was inactive.
The entry for `CNC(=O)[C@H]1O[C@@H](n2cnc3c(NCc4cc(Cl)ccc4OCc4cc(C)no4)ncnc32)[C@H](O)[C@@H]1N` is “inactive”.
The result for `CCCCCCCCCCC` reads “inactive”.
As for `Cc1nc(-c2ccc3c(c2)CCN(CCC2CCC(NC(=O)/C=C/c4ccc(F)cc4)CC2)CC3)no1` (centres undefined), the outcome was inactive.
On to `COc1ccc2c(c1)c(CC(=O)O)c(C)n2C(=O)c1ccc(Cl)cc1`, for which the result was inactive.
